Experimental findings from PubChem BioAssay are described below.

One experiment concerns the target Albumin (Bos taurus) (UniProt P02769). Briefly: bovine serum albumin binders on microarray, profiling panel, artefact control for SMM control protein annotation, biochemical, small-molecule microarray, Alexa647 label, 635/667 nm fluorescence (AID 1118).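 Note: score merges 667 nm emission intensity and signal-to-noise per printed compound spot.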 As to conditions: BSA-A647 binding, fluorescence 635 nm, higher = more signal.
Experiment [1] can be described thus: small-molecule microarray binders of probe aXIP, primary screen, biochemical, NeuroSMM set, 635/667 nm fluorescence (AID 1119).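 Note: probe is the protein aXip251-270 applied at 1 µg/mL to compound-printed slides; binding of probe to printed compounds measured as 667 nm fluorescence plus signal to noise.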 The note with it: higher = more signal, called active from +8 up or from −8 down.
The nature of experiment [2]: small-molecule binders of probe aNOTCH3, primary screen, biochemical, small-molecule microarray, 635/667 nm fluorescence (AID 1120).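 Note: probe is a biotin-tagged antibody raised against NOTCH3 rather than NOTCH3 protein; score merges spot fluorescence near 667 nm with spot signal to noise.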 As to conditions: higher = more signal.
The nature of experiment [3]: small-molecule binders of probe aNOTCH2, primary screen, biochemical, small-molecule microarray, 635/667 nm fluorescence (AID 1121).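 Note: score merges feature fluorescence read at 667 nm with its signal to noise.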 As to conditions: higher = more signal.
The target of experiment [4] is Carbonic anhydrase 2 (Homo sapiens) (UniProt P00918). Put plainly: CAII small-molecule binders, profiling panel, biochemical, small-molecule microarray, Alexa647-labelled CAII (AID 1122). The note with it: CAII-A647 binding fluorescence, higher = more signal.
Experiment [5] can be described thus: COS7 lysate on small-molecule microarray, probe aHis, 635 nm (AID 1123).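 Note: z-score combines 667nm fluorescence intensity with signal-to-noise per printed compound spot.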 The note with it: COS7 cell lysate, fluorescence, higher = more signal.
A short description of experiment [6]: compound binding in COS7 lysate, probe aLAP1, primary screen, cell lysate, small-molecule microarray (AID 1124).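 Note: lysate comes from COS7 cells expressing LAP1 and is applied at 0.3 µg/mL; score merges spot fluorescence near 667 nm with signal-to-noise over triplicate slides.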 The note with it: probe aLAP1, fluorescence, higher = more signal.
The subject of the next experiment is Sam68 (KHDRBS1). Briefly: Sam68 small-molecule binders, primary screen, biochemical, small-molecule microarray, 635 nm fluorescence (AID 1125).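 Note: score merges 667 nm channel intensity with signal to noise over triplicate slides.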 As to conditions: small-molecule microarray binding, higher = more signal.
Experiment [7] relates to Chordin-like protein 2 (CHRDL2). Put plainly: CHRDL2 small-molecule binders, primary screen, biochemical, small-molecule microarray, 635 nm fluorescence (AID 1126).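 Note: printed compound slides probed with Chrdl2 protein at 4 µg/mL for 1 h at 4 C; score merges 667 nm emission intensity with signal to noise over three replicate slides.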 The note with it: small-molecule microarray binding, fluorescence 635 nm; higher = more signal.
Experiment [8] has as its target Concanavalin-A (Canavalia ensiformis) (UniProt P02866). Briefly: ConA small-molecule binders, primary screen, artefact control for SMM control protein annotation, biochemical, small-molecule microarray, Alexa647 label, 635 nm (AID 1127).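 Note: z combines 667 nm emission intensity with signal-to-noise across three replicate slides.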 As to conditions: ConA-A647 binding fluorescence, higher = more signal.
Experiment [9] can be described thus: anti-His antibody binders, primary screen, artefact control for SMM control protein annotation, biochemical, small-molecule microarray, 635 nm fluorescence (AID 1128).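 Note: score merges feature fluorescence with signal-to-noise for each printed compound spot.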 As to conditions: anti-His Alexa647 antibody binding, higher = more signal.
Experiment [10] concerns Human papillomavirus type 1a E7 protein (residues 1-88). Put plainly: HPV1a E7 small-molecule binders, primary screen, biochemical, small-molecule microarray, residues 1-88, 635 nm (AID 1129). As to conditions: small-molecule microarray binding, fluorescence 635 nm; higher = more signal.
The target of experiment [11] is Focal adhesion kinase 1 (Homo sapiens) (UniProt Q05397). Briefly: small-molecule microarray binders of FAK, primary screen, biochemical, 635/667 nm fluorescence, BSA, DTT (AID 1130).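 Note: composite of spot emission at 667 nm and signal to noise over triplicate slides.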 The note with it: PTK2 binding, 635 nm fluorescence, higher = more signal.
Chain of Focal adhesion kinase 1 (Homo sapiens) (Q05397 whole entry, looked up): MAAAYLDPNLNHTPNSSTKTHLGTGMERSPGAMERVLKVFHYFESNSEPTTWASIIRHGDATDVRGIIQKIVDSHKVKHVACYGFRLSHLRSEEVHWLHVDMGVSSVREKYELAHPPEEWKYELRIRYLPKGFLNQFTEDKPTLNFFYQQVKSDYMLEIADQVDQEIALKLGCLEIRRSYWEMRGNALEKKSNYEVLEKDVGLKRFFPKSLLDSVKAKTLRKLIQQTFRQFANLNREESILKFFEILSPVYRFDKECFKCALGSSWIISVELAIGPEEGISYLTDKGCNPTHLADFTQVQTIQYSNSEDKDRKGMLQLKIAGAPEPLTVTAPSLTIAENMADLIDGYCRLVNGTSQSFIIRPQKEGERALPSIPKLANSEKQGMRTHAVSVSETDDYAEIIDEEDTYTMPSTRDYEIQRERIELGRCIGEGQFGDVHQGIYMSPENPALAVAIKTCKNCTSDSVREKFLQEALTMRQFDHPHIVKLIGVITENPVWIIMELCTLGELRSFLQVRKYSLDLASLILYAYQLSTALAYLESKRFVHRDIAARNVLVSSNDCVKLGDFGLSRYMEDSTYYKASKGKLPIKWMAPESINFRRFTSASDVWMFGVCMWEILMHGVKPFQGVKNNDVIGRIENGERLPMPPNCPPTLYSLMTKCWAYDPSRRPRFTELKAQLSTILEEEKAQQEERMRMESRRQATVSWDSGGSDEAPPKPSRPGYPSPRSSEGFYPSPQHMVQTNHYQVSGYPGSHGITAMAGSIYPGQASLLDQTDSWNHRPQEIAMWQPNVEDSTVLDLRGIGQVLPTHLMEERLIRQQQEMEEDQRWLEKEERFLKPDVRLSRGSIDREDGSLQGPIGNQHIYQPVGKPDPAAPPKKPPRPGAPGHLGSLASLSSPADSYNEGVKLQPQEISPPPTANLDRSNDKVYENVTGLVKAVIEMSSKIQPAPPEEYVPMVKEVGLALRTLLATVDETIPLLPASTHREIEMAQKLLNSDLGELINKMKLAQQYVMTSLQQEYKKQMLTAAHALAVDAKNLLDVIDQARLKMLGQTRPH
The subject of experiment [12] is Fibrinogen (Alexa647-labelled). Put plainly: fibrinogen binders on compound microarrays, profiling panel, artefact control for SMM control-protein annotation, biochemical, small-molecule microarray, 635/667 nm fluorescence (AID 1131).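 Note: z-score merges 667 nm fluorescence with per-spot signal-to-noise over triplicate slides.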 The note with it: fibrinogen-A647 binding fluorescence, higher = more signal.
Experiment [13] deals with Follistatin (Homo sapiens) (UniProt P19883). Put plainly: follistatin binders on small-molecule microarrays, primary screen, biochemical, small-molecule microarray, 635/667 nm fluorescence (AID 1132). The note with it: FST binding, 635 nm fluorescence, higher = more signal.
Chain of Follistatin (Homo sapiens) (P19883 whole entry, looked up): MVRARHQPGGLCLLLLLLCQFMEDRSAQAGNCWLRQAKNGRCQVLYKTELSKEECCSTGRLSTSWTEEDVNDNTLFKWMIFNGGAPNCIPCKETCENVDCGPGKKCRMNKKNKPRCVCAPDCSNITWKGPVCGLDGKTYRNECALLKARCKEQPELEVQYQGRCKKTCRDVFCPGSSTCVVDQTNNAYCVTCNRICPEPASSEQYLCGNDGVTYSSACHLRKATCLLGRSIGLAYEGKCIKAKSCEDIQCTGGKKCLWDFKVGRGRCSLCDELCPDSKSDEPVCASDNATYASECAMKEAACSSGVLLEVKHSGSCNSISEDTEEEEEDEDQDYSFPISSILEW
For experiment [14], the target named is Fibroblast growth factor 2 (Homo sapiens) (UniProt P09038). Put plainly: FGF2 binders on small-molecule microarrays, primary screen, biochemical, small-molecule microarray, 635/667 nm fluorescence (AID 1133). The note with it: small-molecule microarray binding, FGF2, fluorescence 635/667; higher = more signal.
Chain of Fibroblast growth factor 2 (Homo sapiens) (P09038 whole entry, looked up): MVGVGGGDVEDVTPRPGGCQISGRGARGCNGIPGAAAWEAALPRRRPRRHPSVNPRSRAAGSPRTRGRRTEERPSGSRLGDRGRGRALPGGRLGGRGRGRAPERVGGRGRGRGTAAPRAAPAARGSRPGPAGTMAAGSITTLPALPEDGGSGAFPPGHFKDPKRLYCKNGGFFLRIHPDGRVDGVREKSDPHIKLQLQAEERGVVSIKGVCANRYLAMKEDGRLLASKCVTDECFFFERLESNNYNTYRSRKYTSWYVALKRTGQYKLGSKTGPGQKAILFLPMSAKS
Experiment [15] is described as follows: mitochondrial membrane potential change in A549 cells, profiling panel, cell-based, JC-1 fluorescence, basal, 24 h, 100 nL (AID 1138).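 Note: A549 lung adenocarcinoma cells under basal conditions with no added stimulus; test concentration not given here.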 The note with it: higher = more signal.
The next experiment concerns Lefty1. Put plainly: Lefty1 binders on small-molecule microarrays, primary screen, biochemical, small-molecule microarray, 635/667 nm fluorescence (AID 1139). As to conditions: small-molecule microarray binding, fluorescence 635/667; higher = more signal.
The subject of experiment [16] is wheat germ agglutinin (Triticum aestivum), Alexa647-labelled. Briefly: wheat germ agglutinin binders on compound microarrays, profiling panel, artefact control for SMM control-protein annotation, biochemical, small-molecule microarray, 635/667 nm fluorescence (AID 1140).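 Note: score merges 667 nm feature emission with signal to noise over triplicate slides.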 The note with it: WGA-A647 binding, 635 nm fluorescence, higher = more signal.
Experiment [17] deals with Luciferin 4-monooxygenase (Photinus pyralis) (UniProt P08659). Briefly: firefly luciferase enzyme inhibitors, primary screen, biochemical, luminescence, purified enzyme, 2006 set (AID 1141).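 Note: cell-free assay with purified firefly luciferase at 100 ng per well in PBS; test concentration not given here.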 The note with it: SteadyGlo luminescence, 30 min, higher = more signal, called active from +8 up or from −8 down.
Chain of Luciferin 4-monooxygenase (Photinus pyralis) (P08659 whole entry, looked up): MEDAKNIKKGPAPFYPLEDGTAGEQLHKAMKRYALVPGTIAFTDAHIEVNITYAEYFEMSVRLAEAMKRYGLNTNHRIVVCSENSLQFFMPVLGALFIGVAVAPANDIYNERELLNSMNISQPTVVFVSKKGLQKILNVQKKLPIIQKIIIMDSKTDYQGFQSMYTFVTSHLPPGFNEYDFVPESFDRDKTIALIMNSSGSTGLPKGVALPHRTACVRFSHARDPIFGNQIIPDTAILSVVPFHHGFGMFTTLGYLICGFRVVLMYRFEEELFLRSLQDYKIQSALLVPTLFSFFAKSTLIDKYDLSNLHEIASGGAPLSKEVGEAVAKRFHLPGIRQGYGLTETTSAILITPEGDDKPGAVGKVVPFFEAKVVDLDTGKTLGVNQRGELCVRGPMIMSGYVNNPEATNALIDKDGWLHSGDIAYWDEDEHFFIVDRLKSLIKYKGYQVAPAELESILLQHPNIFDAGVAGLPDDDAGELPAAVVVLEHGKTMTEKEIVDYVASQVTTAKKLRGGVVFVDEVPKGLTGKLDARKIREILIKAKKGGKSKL

Molecules are shown by their SMILES. The source made the active and inactive calls.

Chain of Albumin (Bos taurus) (P02769 whole entry, looked up): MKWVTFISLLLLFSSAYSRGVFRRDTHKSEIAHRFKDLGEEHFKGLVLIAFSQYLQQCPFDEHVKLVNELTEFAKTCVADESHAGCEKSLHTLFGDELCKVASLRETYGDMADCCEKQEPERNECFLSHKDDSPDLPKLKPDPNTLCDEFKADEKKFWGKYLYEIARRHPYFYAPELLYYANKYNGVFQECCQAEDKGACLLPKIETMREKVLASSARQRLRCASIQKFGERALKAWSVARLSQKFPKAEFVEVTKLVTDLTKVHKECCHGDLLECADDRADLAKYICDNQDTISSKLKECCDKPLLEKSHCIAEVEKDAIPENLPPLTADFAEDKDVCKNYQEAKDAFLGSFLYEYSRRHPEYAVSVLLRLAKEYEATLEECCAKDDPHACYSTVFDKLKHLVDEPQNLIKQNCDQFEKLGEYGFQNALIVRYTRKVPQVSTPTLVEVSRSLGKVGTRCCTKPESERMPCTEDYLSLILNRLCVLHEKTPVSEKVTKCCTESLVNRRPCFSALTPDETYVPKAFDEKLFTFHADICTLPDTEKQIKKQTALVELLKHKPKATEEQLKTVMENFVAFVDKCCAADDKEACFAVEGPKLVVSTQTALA
Chain of Concanavalin-A (Canavalia ensiformis) (P02866 whole entry, looked up): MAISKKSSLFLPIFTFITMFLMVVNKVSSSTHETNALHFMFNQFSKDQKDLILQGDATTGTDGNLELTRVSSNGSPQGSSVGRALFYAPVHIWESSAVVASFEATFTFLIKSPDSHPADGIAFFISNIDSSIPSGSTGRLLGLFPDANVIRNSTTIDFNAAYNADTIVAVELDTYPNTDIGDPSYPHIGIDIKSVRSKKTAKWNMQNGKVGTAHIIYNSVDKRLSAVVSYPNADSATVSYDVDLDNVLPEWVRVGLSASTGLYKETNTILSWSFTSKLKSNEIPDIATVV

For the compound `CO[C@H]1COC(=O)[C@@H](C)NC(=O)CC=C[C@@H](C)[C@H](OC)COC(=O)CC=C[C@@H]1C`, the composite z-score with Albumin (Bos taurus) was -0.731; in experiment [2] it was -0.0679; in experiment [3], -0.201; in experiment [4], -0.576; in [5], -0.724; in experiment [6], -0.517. Moreover, the composite z-score with Sam68 (KHDRBS1) is 0.32; in [7] it was 1.46; in experiment [8], -1.28; in experiment [9], -0.31; in experiment [10], -1.46; in [11], 0.223. The composite z-score in [12] is -1.07; in experiment [13], 1.34; in experiment [14], 1.63; in the experiment with Lefty1, 1.66; in [16], -1.16. In addition, the composite Z-score in [1] was 1.16 (inactive). Also, the z-score in [15] is 2.3; in experiment [17] it was -1.38 (inactive).

Turning to `Cc1ccc(S[C@]2(C(=O)NCCCN(C)C)CC(=O)N(Cc3ccccc3)[C@@H]2c2ccc(CO)cc2I)cc1`, the composite z-score is 0.717 with Albumin (Bos taurus); 0.0762 in [2]; -0.0771 in experiment [3]; 0.688 in experiment [4]; 2 in experiment [5]; 0.755 in experiment [6]. Also, the composite z-score in the experiment on Sam68 (KHDRBS1) is -0.381; in experiment [7], -0.855; in [8], 0.362; in [9], 0.412; in experiment [10], -0.0835; in experiment [11], 0.152. Moreover, the composite z-score in experiment [12] is 0.233; in [13] it was -0.143; in [14], -1.33; in the experiment on Lefty1, -0.892; in experiment [16], 0.876. Besides, the composite Z-score in experiment [1] is 0.35 (inactive). Besides, the z-score in experiment [15] was 3.68; in experiment [17], -0.0307 (inactive).

As for `CO[C@@H]1COC(=O)[C@H](C)NC(=O)CC=C[C@@H](C)[C@H](NS(=O)(=O)c2ccc(C)cc2)COC(=O)CC=C[C@@H]1C`, the composite z-score with Albumin (Bos taurus) was -0.471; in experiment [2], 0.0066; in [3] it was -0.0554; in experiment [4], -0.185; in experiment [5], 0.0657; in experiment [6], -0.319. In addition, the composite z-score with Sam68 (KHDRBS1) is -0.354; in experiment [7] it was -0.0932; in experiment [8] it was -0.809; in [9], 0.373; in experiment [10] it was 0.0643; in [11], -0.181. Also, the composite z-score in [12] is -0.412; in [13] it was -0.268; in experiment [14], 0.0544; with Lefty1, -0.0101; in experiment [16], -0.872. Further, the composite Z-score in [1] was 0.237 (inactive). The z-score in experiment [15] was 1.43; in [17], -1.11 (inactive).

For `CC(=O)NCCCC[C@@H]1NC(=O)[C@H]2C[C@@H](C(=O)NCCCCCCN(C)C)[C@@H](c3ccc(O)cc3)N2C1=O`, the composite z-score with Albumin (Bos taurus) was -0.546; in [2], 0.029; in experiment [3], -0.0626; in experiment [4], 0.365; in experiment [5], 2.16; in [6], -0.1. The composite z-score in the experiment with Sam68 (KHDRBS1) turned out to be 1.31; in experiment [7], 1.09; in experiment [8], 1.18; in [9] it was 3.14; in experiment [10], 1.25; in experiment [11], 0.554. Besides, the composite z-score in experiment [12] was 0.793; in experiment [13] it was 1.34; in [14], 0.903; in the experiment with Lefty1, 1.55; in [16] it was 1.29. In [1], the composite Z-score was 1.44 (inactive). Moreover, the z-score in experiment [15] is -1.26; in experiment [17], 0.0866 (inactive).

Turning to `C[C@@H]1CC[C@H]2C(=O)N3[C@@H](CC[C@@H](C)[C@@H]3c3cccc(N4CCOCC4)c3)C(=O)N2[C@H]1c1cccc(Br)c1`, the composite z-score is 0.718 with Albumin (Bos taurus); -0.0259 in experiment [2]; -0.0956 in experiment [3]; 0.459 in [4]; 0.425 in experiment [5]; 0.336 in [6]. In addition, the composite z-score is 1.16 with Sam68 (KHDRBS1); 0.932 in experiment [7]; 0.92 in [8]; 1.52 in experiment [9]; 1.04 in experiment [10]; -0.0269 in [11]. Also, the composite z-score in experiment [12] was determined as 0.783; in [13], 1.12; in experiment [14] it was 0.555; with Lefty1, 1.15; in experiment [16] it was 1.04. Moreover, the composite Z-score in [1] was 0.307 (inactive). In addition, the z-score is 2.96 in [15] and -1.13 (inactive) in [17].

For `C=C(CCCC)C(=O)CC[C@@H](OC(C)=O)c1ccccc1OCCO`, the composite z-score was -0.993 with Albumin (Bos taurus); -0.13 in experiment [2]; -0.117 in experiment [3]; 0.638 in [4]; -0.429 in experiment [5]; 1.23 in experiment [6]. The composite z-score was -0.665 in the experiment with Sam68 (KHDRBS1); -0.646 in experiment [7]; -1.43 in [8]; -0.848 in [9]; -0.806 in experiment [10]; -0.523 in experiment [11]. Further, the composite z-score was -1.75 in experiment [12]; -0.245 in [13]; -0.508 in [14]; -0.0521 in the experiment on Lefty1; -0.788 in [16]. Also, the composite Z-score in [1] was 2.25 (inactive). Moreover, the z-score in [15] is 0.846; in [17], -1.33 (inactive).
